Screening data from PubChem BioAssay.
A selection: hits, their analogues and other compounds. The true share with any hit is near 20%.
Shiga toxin inh = inhibitors of Shiga toxin in Vero cells; actives 9.2% (n = 290,000); Vero cells, Shiga toxin protein synthesis inhibition reporter; inhibition, % at 38.7 µM; in the data active means inhibition mostly above about 28%, no sharp cut-off; inactive means mostly below about 43%; further: 0% is about no effect
CHX counter = affects cycloheximide protein synthesis inhibition readout, counter-screen. cell reporter, cycloheximide protein synthesis inhibition counterscreen. max response, %. actives 12% (n = 300,000); in the data active means max response mostly above about 13%, no sharp cut-off; inactive means mostly below about 14%; further: read at 38.3 µM for the half of the compounds with a filed dose; 0% is about no effect
HCMV inh = human cytomegalovirus inhibition; HFF cells, HCMV-luciferase reporter, 72 h; hits give low values; actives 4.5% (n = 410,000); activity change, negative = inhibition, % at 57.5 µM; in the data active means activity change below about -60%; inconclusive means no clear call, values can overlap the other calls; inactive means above about -39%; further: on the % scale 0 is the no-effect control and ±100 the full control effect
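HFF cells seeded 16 h at 37C, treated with compounds, infected with luciferase-reporter HCMV at MOI 1 PFU/cell; luciferase read at 72 h post infection, normalized to buffer-only and Salinomycin controls.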
Pf growth 48h = inhibits P. falciparum growth in the first generation, 48 h; P. falciparum luciferase growth in erythrocytes, 48 h; Potency, µM (top dose mostly 28.7 µM), for inactives: top-dose activity change, negative = inhibition, actives largely listed as inhibitors; actives 5.9% (n = 310,000); further: potency means the concentration at half of the fitted maximal effect; on the % scale 0 is the no-effect control and ±100 the full control effect
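Compounds are pin-transferred into medium, infected erythrocytes (2% hematocrit, 0.1% parasitemia final) are added, and plates sit one parasite generation at 37 C in 5% CO2. Detection reagent is then added and luminescence measured.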
Pf growth 96h = P. falciparum growth inhibition at 96 hour, primary screen for plastid delayed-death inhibitors; P. falciparum luciferase reporter growth, 96 h; Potency, µM (titrated, usually from 28.7 µM), for inactives: top-dose activity change, negative = inhibition, most hits filed as inhibitors; actives 6.9% (n = 320,000); AID 504834; further: potency means the concentration at half of the fitted maximal effect; on the % scale 0 is the no-effect control and ±100 the full control effect
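Infected RBCs, 2% Hct / 0.05% parasitemia final; luciferase-reporter P. falciparum; cpd 96 h, 37 C, 5% CO2; luciferase detection reagent; luminescence.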
An asterisk follows results filed as active; ? = inconclusive; nt = no result given; + = active, no number; ! = not confirmed by another sample; [ ] = another dose, or the depositor's remark. Unless noted, the call rests on the fitted dose curve; in most records, active means well fitted inhibition curve with a large enough effect; inconclusive means small, poorly fitted or top-dose-only effect, or another doubt; inactive means no such curve, though single readings can be large or run the other way.

SMILES	Shiga toxin inh	CHX counter	HCMV inh	Pf growth 48h	Pf growth 96h
COc1ccc(NC(=O)COc2ccccc2)cc1Cl	nt	13	0	6%	?
COc1ccc(NC(=S)/N=C(\N)Nc2nc(C)c3ccc(C)cc3n2)cc1	-3	3	-35	12µM*	-12%
Cc1ccc(C(=O)NCC(=O)NCC(=O)OCc2ccc(F)cc2)cc1	20	1	-4	?	24%[5.75 µM]
Cc1ccc([C@H]2C[C@@H](O)[C@H](n3cc(COC(=O)c4ccccc4)nn3)CN2C(=O)C2CCCCC2)cc1	nt	nt	2	nt	nt
Cc1ccc(C(=O)Nc2ccc(F)cc2)cc1S(=O)(=O)N1CCOCC1	nt	nt	-1	nt	nt
Cc1ccc2oc(C(=O)N3CCC(O)(c4ccccc4)CC3)c(C)c2c1	18	12*	161	?	10µM*
COc1ccc(N2CCN(c3nc4ccccn4c(=O)c3C=O)CC2)cc1	16	13*	25	14%	0%
O=C(CCc1ccccc1)Nc1ccc2c(c1)OCO2	89*	53*	57	104%	1%
Cc1cc(C)n2nc(SCC(=O)Nc3ccc(F)cc3[N+](=O)[O-])nc2n1	nt	nt	35	nt	nt
CCOc1ccc(Cn2ccnc2)cc1[N+](=O)[O-]	-20	-1	25	6%	-6%
Fc1ccc(-c2nnn(Cc3nc4ccccc4s3)n2)cc1	36	12*	33	27%	nt
O=C(CCC(=O)N(Cc1ccco1)C(C(=O)NC1CCCC1)c1ccncc1)Nc1cccnc1 (centres undefined)	-19	-1	21	0%	nt
COc1ccc(OC)c(S(=O)(=O)N2CCC(c3nc4ccccc4[nH]3)CC2)c1	nt	nt	-2	?	10µM*
COc1ccc(-c2cc(C(=O)NCC(C)C)no2)cc1	71*	38*	142	nt	-12%
CCOc1ccc(Oc2c(C)oc3cc(O)ccc3c2=O)cc1	23	-4	?	0%	54%
Cc1ccc(C)c(OCC(=O)Nc2ccccc2C(=O)N2CCOCC2)c1	-6	-4	19	?	-27%
CN(C)CCNC(=O)C(=O)NCC1OCCN1S(=O)(=O)c1cc(F)ccc1F (centres undefined)	-19	1	-61*	3%	?
c1ccc(-c2noc(-c3ccc4ccccc4c3)n2)cc1	105*	55*	-29	319%	-20%
Cc1cc2c3ccccc3ncn2n1	-8	-5	-5	8%	40%
O=C(NN=C1CCCC1)c1cc(O)cc(O)c1	-30	5	12	19%	?
COc1ccc(-c2cc(C(=O)N3CCN(c4ncccn4)CC3)c3ccccc3n2)cc1OC	nt	nt	108	?	-39%
CCOc1ccccc1NC(=O)CN1CCC(NC(=O)c2ccccc2C)CC1	-6	-5	-9	?	?
CC(C)c1ccccc1NC(=O)C(Cc1c[nH]c2ccccc12)NC(=O)OC(C)(C)C (centres undefined)	nt	nt	-22	nt	nt
CCOc1ccccc1C1c2[nH]c3ccccc3c2C[C@H]2C(=O)N(C3CC3)CC(=O)N12 (some centres undefined)	-10	-2	22	?	9.3µM*
CC(=O)Nc1ccc(SC[C@H](c2ccccc2)N2CCN(CCc3ccccc3)CCC2=O)cc1	25	-1	37	13µM*	7.4µM*
SMILES	Shiga toxin inh	CHX counter	HCMV inh	Pf growth 48h	Pf growth 96h
O=C(Nc1ccccc1)Nc1nc(-c2ccc(Cl)cc2)cs1	-5	1	-9	-6%	-6%
CC(C)Cn1c(SCC#N)nc2ccccc2c1=O	-19	-1	-101*	-15%	18%
COc1ccc(NC(=O)CN(C)C(=O)c2oc3ccccc3c2C)cc1	26	15	-11	?	3.7µM*
CC(=O)NC1=NN(C(C)=O)C2(S1)C(=O)N(C(C)=O)c1ccc(C)cc12 (centres undefined)	13	-1	56	10%	7%
COc1cc(C)ccc1OCc1cc(C(=O)N2CCN(C)C[C@@H]2c2ccccc2)no1	67*	42*	-18	?	0%
Cc1nn(Cc2ccc(Cl)cc2)c(C)c1NC(=O)c1cc(-c2ccc3c(c2)OCO3)on1	18	-2	-94*	-16%	?
CN(C)C(=O)c1ccc(-n2cnc3ccccc3c2=O)cc1	18	-1	57	-18%[5.75 µM]	12µM*
Cc1ccc(S(=O)(=O)N2CCCC2)cc1C(=O)N1CCN(Cc2ccccc2)CC1	-6	-2	11	24%	?
O=C(Nc1nc2c(Br)cc(Br)cc2c(=O)s1)c1ccco1	-2	-1	34	5%	16%
Cc1cc(-c2nnc(SCCC(=O)Nc3ccccc3)o2)no1	-12	35*	-85*	-15%	?
Cc1nc(-c2ccc(F)cc2)c(CC(=O)N2CCN(S(=O)(=O)c3ccccc3Br)CC2)s1	14	-3	-4	?	8.3µM*
CCCCC(=O)Nc1nnc(C)s1	-2	-7	7	11%	3%
CCN(CC)C(=O)CSc1nc2c(sc(=S)n2-c2ccccc2)c(=O)n1-c1ccccc1OC	-2	-2	?	8.3µM*	0%
Cn1cc2cc(NC(N)=S)ccc2n1	-3	-5	-12	4%	-2%
CC1CCCN(S(=O)(=O)c2ccc(C(=O)Nc3nnc(-c4ccco4)o3)cc2)C1 (centres undefined)	-6	-1	-18	12µM*	?
COc1ccc(NC(=O)C[C@H]2C(=O)N(c3ccccc3)C[C@@H]2C)cc1	nt	nt	-14	nt	nt
COc1ccccc1NC(=O)C(=O)Nc1ccc2c(c1)N(C(=O)C1CC1)CCC2	nt	nt	18	10%	11%
ClCCn1cnc2c(SCc3ccccc3Cl)ncnc21	nt	nt	-76*	nt	nt
Cc1ccc(CNC(=O)C2CCN(S(=O)(=O)c3ccc4c(c3)oc(=O)n4C)CC2)cc1	nt	nt	2	nt	nt
CCc1nc2c(OCc3ccc(Cl)cc3)cccn2c1N(C)C(=O)c1ccccc1F	nt	nt	-63*	nt	nt
C#CCOCCOCCOCCNc1nc(N2CCN(C(=O)Cn3cc(CC(C)O)nn3)CC2)nc(N2CCN(C(=O)[C@H]([C@@H](C)CC)n3cc(CCCCN)nn3)CC2)n1 (some centres undefined)	nt	nt	-5	nt	nt
Cc1cccc(-c2nc3c(NCc4cccc(N(C)C)c4)nccc3[nH]2)c1	nt	nt	14	nt	nt
O=C1CCCCCC(=O)[C@H](O)C[C@H](c2ccccc2)O1	nt	nt	6	nt	nt
CCN(CC)CCCNC(=O)c1nn(-c2ccc(C)cc2)c(=O)c2c1c1ccccc1n2C	nt	nt	-23	nt	nt
O=c1c2ccccc2nc2ccc(NCc3cccs3)nn12	59*	54*	12	366%	?
O=C(Nc1nc2ccsc2c(=O)s1)c1ccc(F)cc1Cl	73*	33*	12	167%	144%
O=C(Nc1cccc(C(F)(F)F)c1)N(Cc1ccc(Cl)cc1)CC(O)C(F)(F)F (centres undefined)	-9	6	?	?	?
Cc1ccc(-c2nnc(Cc3ccc(Cl)cc3)o2)cc1	39	29	34	nt	-6%
CCOC(=O)C1CCCN(C(=O)CSCc2ccccc2)C1 (centres undefined)	52*	44*	8	39%	?
